High-throughput results from PubChem BioAssay.
M1 PAM = human CHRM1 positive allosteric modulation | CHO-K1 hM1, Fluo-8 calcium fluorescence, ACh EC20; 0% = ACh EC20, 100% = maximal ACh | activation, % at 3 µM | 360,000 tested, 0.088% active | AID 588819; in the data active = activation above about 19%, passing the limit was not always enough
SKN-1 inh = inhibitors of C. elegans SKN-1 | C. elegans VP596 Pgst-4::GFP/RFP ratio, acrylamide-induced, 24 h | inhibition, % at 21.8 µM | 360,000 tested, 0.49% active;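 active = interference check ratio from 0.5 to 1.5 plus GFP to RFP signal ratio inhibition reaching or exceeding a fixed threshold, cut at about 30% in these data, passing the limit was not always enough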
Myeloid diff MLP = promotes myeloid progenitor differentiation; ER-HoxA9 myeloid progenitors, lysozyme-GFP differentiation, flow cytometry; calls only at 10 µM; 360,000 tested, 1% active; AID 624256;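 active = normalized GFP-positive differentiation at or above the plate's own cutoff, the solvent-only control mean plus 3 SD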;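 also: cells exposed to compound for four days before flow analysis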
ATG4B inhibitor = inhibitors of human ATG4B cysteine protease; Q9Y4P1; ATG4B cleavage of LC3-PLA2, NBD-HPC fluorescence, 1 h; inhibition, % at 8.33 µM; 340,000 tested, 0.51% active; AID 504462; in the data active = inhibition above about 40%
Target sequence (Q9Y4P1 whole entry, looked up): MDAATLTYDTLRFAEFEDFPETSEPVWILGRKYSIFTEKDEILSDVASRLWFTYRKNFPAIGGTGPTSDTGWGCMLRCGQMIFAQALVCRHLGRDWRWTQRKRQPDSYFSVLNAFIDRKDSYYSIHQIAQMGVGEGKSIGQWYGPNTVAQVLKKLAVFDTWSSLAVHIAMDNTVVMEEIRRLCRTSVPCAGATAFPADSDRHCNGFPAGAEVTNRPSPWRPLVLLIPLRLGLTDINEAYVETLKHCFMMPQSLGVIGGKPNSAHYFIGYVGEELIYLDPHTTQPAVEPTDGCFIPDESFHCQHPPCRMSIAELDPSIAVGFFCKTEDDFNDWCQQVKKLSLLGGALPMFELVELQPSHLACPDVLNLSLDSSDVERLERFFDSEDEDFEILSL
M1 antag = human CHRM1 antagonism | P11229 | CHO-K1 hM1, Fluo-8 calcium fluorescence, ACh EC80 antagonist | inhibition, % at 3 µM | 360,000 tested, 1.3% active | AID 588852;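 active = percent inhibition above its own plate's cutoff, namely the mean of that plate's compound wells plus 3 SD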;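 also: peak over basal fluorescence ratio during 140 s after agonist addition; 0% = ACh EC80 plus DMSO and 100% = DMSO alone without agonist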
CHRM1 agonist = human M1 muscarinic receptor agonism | AID 588814 | 360,000 tested, 0.33% active | CHO-K1 hM1, Fluo-8 calcium fluorescence, agonist mode; 0% DMSO, 100% acetylcholine EC100 | P11229 | activation, % at 3 µM;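 active = activation above the run's mean compound activation plus 3 SD, cut at about 16% in these data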;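 also: peak over basal fluorescence ratio within a 140 s kinetic read after compound addition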
ATG4B confirm = confirmation of human ATG4B inhibitors. shares compounds with ATG4B inhibitor. ATG4B protease fluorescent substrate cleavage assay. inhibition, % at 8.33 µM. 320 tested, 92% active. AID 504757; in the data active = inhibition above about 39%
PLA2 ctr = counter-screen for ATG4B inhibitors: human phospholipase A2 | 1,600 tested, 66% active | purified PLA2, NBD-C6-HPC fluorescence, 45 min | AID 588402 | inhibition, % at 8.33 µM | shares compounds with ATG4B inhibitor; in the data active = inhibition above about 50%
Target sequence (P04054 whole entry, looked up): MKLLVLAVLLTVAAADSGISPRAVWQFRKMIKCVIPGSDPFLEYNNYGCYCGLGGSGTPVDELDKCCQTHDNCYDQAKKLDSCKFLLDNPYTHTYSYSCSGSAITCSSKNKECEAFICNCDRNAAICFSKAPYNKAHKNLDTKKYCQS
Starred values were filed as active, the others as inactive; i = inactive; ? = inconclusive; nt = not tested or not shown; + = active, no number. Hits are enriched below; roughly 3.5% of the tested compounds scored in any of these assays.

SMILES | M1 PAM | SKN-1 inh | Myeloid diff MLP | ATG4B inhibitor | M1 antag | CHRM1 agonist | others
O=C(O)c1ccccc1Cc1nc2cc(Cl)ccc2c(=O)[nH]1 | -2 | -9 | nt | -7 | 5 | -1
COc1ccc(Cl)cc1C(=O)NNC(=O)CCNS(=O)(=O)c1ccccc1 | 1 | 7 | i | -7 | -2 | -1
COc1ccccc1Nc1cc2cc(Br)ccc2c(=O)[nH]1 | 8 | 3 | + | 66* | -6 | -2 | PLA2 ctr=5
CC(Sc1ccc(Cl)cc1)C(=O)Nc1ccccc1-c1ccccc1 (centres undefined) | -6 | 2 | i | 50* | 4 | -4 | ATG4B confirm=71*;PLA2 ctr=34
O=C(/C=C/NNC(=O)c1ccccc1O)c1ccccc1 | 2 | -18 | i | 0 | -9 | -2
Cc1ccc2oc3ccccc3c(=O)c2c1 | 6 | 21 | i | -1 | -14 | -10
CN(C)c1ccc(C(O)c2cc3ccccc3s2)cc1 (centres undefined) | -1 | -6 | i | -1 | 7 | 2
CCOc1cc(/C=N/NC(N)=O)cc(Br)c1OCc1ccccc1 | 0 | -2 | i | -3 | 2 | -4
COc1ccc(C)cc1N1C(=N)/C(=C2/Nc3ccccc3S2)C(c2ccccc2)C1=O (centres undefined) | -2 | 9 | ? | 50* | 5 | 2 | PLA2 ctr=29
Cc1ccccc1N1CCN(C(=O)NCc2cccc(Cl)c2)CC1 | 1 | 4 | i | 61* | -4 | -3 | PLA2 ctr=73*
Fc1ccc(C2c3[nH]c4ccccc4c3CCN2Cc2cccn2-c2ncccn2)cc1 (centres undefined) | -4 | 8 | i | 41* | -2 | -13 | ATG4B confirm=70*;PLA2 ctr=36
CCCC(=O)NC(=S)Nc1cccc(Cl)c1N1CCCCC1 | 0 | -4 | i | 41* | 20 | 5 | ATG4B confirm=56*;PLA2 ctr=37
CSCc1c(C(=O)N2CCCc3ccccc32)oc2ccccc12 | -12 | -2 | i | 61* | 26 | -3 | PLA2 ctr=78*
COc1cc(/C=C/CN2CCC(Oc3ccc(C(=O)N4CCCC4)cc3)CC2)ccc1O | 3 | -2 | i | 40* | -6 | -6 | PLA2 ctr=50
Fc1cccc(Cc2noc(CN3CCSCC3)n2)c1 | 11 | 7 | i | 9 | -8 | -9
COc1ccc(C(=O)NCCc2ccccn2)cc1S(=O)(=O)Nc1ccc(Br)cc1 | -8 | -16 | i | -14 | 11 | -4
Cc1c2cnn(CC(=O)NCCCN3CCCCC3)c(=O)c2c(C)n1Cc1ccccc1 | -7 | 17 | i | -5 | 7 | -12
O=C(O)C(Cc1c[nH]c2ccccc12)NS(=O)(=O)c1ccc(F)cc1 (centres undefined) | 6 | 7 | i | nt | -14 | -1
CC(Sc1ncnc2sc(-c3ccccc3)cc12)C(N)=O (centres undefined) | 10 | 5 | i | 48* | -13 | -2 | PLA2 ctr=62*
Cc1c(Cl)cc(C(C)C)c(O)c1CN1CCOCC1 | 16 | -6 | i | 7 | 3 | 3
CCC(C(=O)OC)(C(=O)OC)c1ccc([N+](=O)[O-])cc1 | 13 | 7 | i | 7 | -9 | -4
CCCC(=O)Nc1ccc(NC(=O)c2cccc(OC)c2)nc1 | 2 | 5 | i | -2 | -23 | 1
O=C1CC2(CCN(C(=O)c3cccc(F)c3)CC2)Oc2ccccc21 | 4 | 22 | i | 3 | -3 | -2
O=[N+]([O-])c1cccc(/C=C2\CCc3cnn(C4CCS(=O)(=O)C4)c32)c1 (centres undefined) | -1 | 9 | i | nt | 5 | 0
O=C(c1cc(-c2ccco2)on1)N1CCCc2ccccc21 | 4 | 14 | i | 63* | -1 | -3 | PLA2 ctr=49
SMILES | M1 PAM | SKN-1 inh | Myeloid diff MLP | ATG4B inhibitor | M1 antag | CHRM1 agonist | others
Cc1ccccc1N1CC(=O)N(c2ccccc2C)CC1=O | 7 | 24 | i | -3 | -42 | -1
CC(C)C[C@H]1CN(CCCC[C@H]2CNC(=O)C(=O)N2CC2CCCCC2)C(=O)C(=O)N1CCC1CCCCC1 | nt | -14 | i | nt | nt | nt
CCOC(=O)c1c(/N=C/C2=C(O)CC(C)(C)CC2=O)sc(C)c1C | 7 | -1 | i | 62* | -9 | -7 | ATG4B confirm=69*;PLA2 ctr=16
COc1cccc2c1CCC1=CC(=O)CCC12C (centres undefined) | 12 | 24 | i | -3 | -14 | -1
Cc1ccc(S(=O)(=O)NCc2ccccc2)cc1C(=O)N1CCN(S(=O)(=O)c2ccccc2F)CC1 | -11 | 18 | i | nt | 14 | -4
O=C(C1CC1)N1CCc2[nH]c3ccccc3c2C1 | 5 | 6 | i | -14 | -3 | 0
O=c1c2ccccc2nc(SCc2nnc(-c3ccccc3)o2)n1-c1ccc(F)cc1F | 0 | 31 | i | 62* | -3 | 5 | PLA2 ctr=69*
OC1(Cc2cc(-c3ccccc3)no2)CCN(CCCc2ccccc2)CC1 | -8 | 12 | i | 2 | -5 | -10
Cc1ccc2c(c1)nnn2C1CCN(S(=O)(=O)c2ccc(C(=O)N3CC(C)CC(C)C3)cc2)CC1 (centres undefined) | -1 | 7 | i | 59* | -2 | -1 | PLA2 ctr=73*
O=C(OCCSCCOC(=O)C1CC=CCC1)C1CC=CCC1 (centres undefined) | 14 | -5 | i | 5 | -16 | 2
Cc1ccc(C(=O)Oc2cccc(NC(=O)c3ccccc3)c2)cc1C | 6 | 7 | i | 49* | -9 | -7 | PLA2 ctr=59*
O=C(O)c1ccc(-c2ccc(/C=C3\NC(=O)N(Cc4ccc(Cl)cc4)C3=O)o2)cc1Cl | 0 | 5 | i | 49* | 23 | -2 | ATG4B confirm=60*;PLA2 ctr=37
CCCSCCCNC(=O)c1ccccc1NC(=O)C1=CSCCO1 | 0 | 23 | i | -2 | -4 | -3
CC(=O)C1CCC2C3CCC4CC(=O)CCC4(C)C3C(C)(O)CC12C (centres undefined) | 4 | 26 | i | -2 | -20 | -9
CC(O)(C#CCN1CCOCC1)c1ccccc1 (centres undefined) | -5 | 10 | i | 3 | -10 | -1
CCOc1ccc(C(=O)Nc2cc(NC(=O)c3ccc(OCC)c(Cl)c3)cc(C(=O)O)c2)cc1Cl | -5 | 13 | i | 48* | 8 | -9 | PLA2 ctr=60*
O=C(CSc1ncn[nH]1)NCc1ccc(Cl)cc1 | 6 | 1 | i | -5 | -11 | -2
N=C1SC(c2ccccc2)C(=O)N1c1ncc(Cc2ccccc2)s1 (centres undefined) | -7 | -1 | i | 56* | 3 | -6 | PLA2 ctr=24
